# Where two headings read alike, the source gives them in different places.
# Assays:
# MAP4K2 = conditions: read-out: apparent Kd, n = 1
# MARK3 = conditions: read-out: apparent Kd, n = 1
# [1] = compound concentrations:100 nM and 1000 nM (sheet 'Lestaurtinib' of Supplementary Table 1),run:Lestaurtinib_02364_R3,Plate:MR002
# [2] = compound concentrations:100 nM and 1000 nM (sheet 'Lestaurtinib' of Supplementary Table 1),run:Lestaurtinib_02367_R2,Plate:MR003
# [3] = compound concentrations:100 nM and 1000 nM (sheet 'Lestaurtinib' of Supplementary Table 1),run:Lestaurtinib_02381_R1,Plate:MR004
# [4] = compound concentrations:100 nM and 1000 nM (sheet 'Lestaurtinib' of Supplementary Table 1),run:Lestaurtinib_02407_R1,Plate:MR005
# [5] = compound concentrations:100 nM and 1000 nM (sheet 'Lestaurtinib' of Supplementary Table 1),run:Lestaurtinib_02407_R2,Plate:MR005
# [6] = compound concentrations:100 nM and 1000 nM (sheet 'Lestaurtinib' of Supplementary Table 1),run:Lestaurtinib_02422_R1,Plate:MR006
# [7] = compound concentrations:100 nM and 1000 nM (sheet 'Lestaurtinib' of Supplementary Table 1),run:Lestaurtinib_02422_R2,Plate:MR006
# [8] = compound concentrations:100 nM and 1000 nM (sheet 'Lestaurtinib' of Supplementary Table 1),run:Lestaurtinib_02437_R3,Plate:MR007
# [9] = compound concentrations:100 nM and 1000 nM (sheet 'Lestaurtinib' of Supplementary Table 1),run:Lestaurtinib_02438_R1,Plate:MR008
# [10] = compound concentrations:100 nM and 1000 nM (sheet 'Lestaurtinib' of Supplementary Table 1),run:Lestaurtinib_02438_R2,Plate:MR008
substance,measurement,setting,value
Lestaurtinib,potency estimated from few doses,MAP4K2; [1],260 nM
same,potency estimated from few doses,MAP4K2; [2],163 nM
same,potency estimated from few doses,MAP4K2; [3],163 nM
same,potency estimated from few doses,"MAP4K2; compound concentrations:100 nM and 1000 nM (sheet 'Lestaurtinib' of Supplementary Table 1),run:Lestaurtinib_02381_R3,Plate:MR004",229 nM
same,potency estimated from few doses,MAP4K2; [4],134 nM
same,potency estimated from few doses,MAP4K2; [5],149 nM
same,potency estimated from few doses,"MAP4K2; compound concentrations:100 nM and 1000 nM (sheet 'Lestaurtinib' of Supplementary Table 1),run:Lestaurtinib_02407_R3,Plate:MR005",180 nM
same,potency estimated from few doses,MAP4K2; [6],191 nM
same,potency estimated from few doses,MAP4K2; [7],261 nM
same,potency estimated from few doses,"MAP4K2; compound concentrations:100 nM and 1000 nM (sheet 'Lestaurtinib' of Supplementary Table 1),run:Lestaurtinib_02422_R3,Plate:MR006",163 nM
same,potency estimated from few doses,MAP4K2; [8],29.8 nM
same,potency estimated from few doses,MAP4K2; [9],151 nM
same,potency estimated from few doses,MAP4K2; [10],277 nM
same,potency estimated from few doses,"MAP4K2; compound concentrations:100 nM and 1000 nM (sheet 'Lestaurtinib' of Supplementary Table 1),run:Lestaurtinib_02473_R1,Plate:MR010",197 nM
same,potency estimated from few doses,"MAP4K2; compound concentrations:100 nM and 1000 nM (sheet 'Lestaurtinib' of Supplementary Table 1),run:Lestaurtinib_02473_R2,Plate:MR010",202 nM
same,potency estimated from few doses,"MAP4K2; compound concentrations:100 nM and 1000 nM (sheet 'Lestaurtinib' of Supplementary Table 1),run:Lestaurtinib_02482_R2,Plate:MR011",222 nM
same,potency estimated from few doses,"MAP4K2; compound concentrations:100 nM and 1000 nM (sheet 'Lestaurtinib' of Supplementary Table 1),run:Lestaurtinib_02487_R2,Plate:MR012",182 nM
same,potency estimated from few doses,"MAP4K2; compound concentrations:100 nM and 1000 nM (sheet 'Lestaurtinib' of Supplementary Table 1),run:Lestaurtinib_02487_R3,Plate:MR012",244 nM
same,potency estimated from few doses,"MAP4K2; compound concentrations:100 nM and 1000 nM (sheet 'Lestaurtinib' of Supplementary Table 1),run:Lestaurtinib_02496_R1,Plate:MR013",231 nM
same,potency estimated from few doses,"MAP4K2; compound concentrations:100 nM and 1000 nM (sheet 'Lestaurtinib' of Supplementary Table 1),run:Lestaurtinib_02566_R1,Plate:MR014",259 nM
same,potency estimated from few doses,"MAP4K2; compound concentrations:100 nM and 1000 nM (sheet 'Lestaurtinib' of Supplementary Table 1),run:Lestaurtinib_02566_R2,Plate:MR014",180 nM
same,potency estimated from few doses,"MAP4K2; compound concentrations:100 nM and 1000 nM (sheet 'Lestaurtinib' of Supplementary Table 1),run:Lestaurtinib_02566_R3,Plate:MR014",159 nM
same,potency estimated from few doses,"MAP4K2; compound concentrations:100 nM and 1000 nM (sheet 'Lestaurtinib' of Supplementary Table 1),run:Lestaurtinib_02572_R1,Plate:MR015",196 nM
same,potency estimated from few doses,"MAP4K2; compound concentrations:100 nM and 1000 nM (sheet 'Lestaurtinib' of Supplementary Table 1),run:Lestaurtinib_02572_R3,Plate:MR015",235 nM
same,potency estimated from few doses,"MAP4K2; compound concentrations:100 nM and 1000 nM (sheet 'Lestaurtinib' of Supplementary Table 1),run:Lestaurtinib_02577_R1,Plate:MR016",199 nM
same,potency estimated from few doses,"MAP4K2; compound concentrations:100 nM and 1000 nM (sheet 'Lestaurtinib' of Supplementary Table 1),run:Lestaurtinib_02577_R3,Plate:MR016",131 nM
same,potency estimated from few doses,"MAP4K2; compound concentrations:100 nM and 1000 nM (sheet 'Lestaurtinib' of Supplementary Table 1),run:Lestaurtinib_02584_R3,Plate:MR017",245 nM
same,potency estimated from few doses,"MAP4K2; compound concentrations:100 nM and 1000 nM (sheet 'Lestaurtinib' of Supplementary Table 1),run:Lestaurtinib_02601_R2,Plate:MR018",153 nM
same,potency estimated from few doses,"MAP4K2; compound concentrations:100 nM and 1000 nM (sheet 'Lestaurtinib' of Supplementary Table 1),run:Lestaurtinib_02606_R1,Plate:MR019",184 nM
same,potency estimated from few doses,"MAP4K2; compound concentrations:100 nM and 1000 nM (sheet 'Lestaurtinib' of Supplementary Table 1),run:Lestaurtinib_02606_R2,Plate:MR019",278 nM
same,potency estimated from few doses,"MAP4K2; compound concentrations:100 nM and 1000 nM (sheet 'Lestaurtinib' of Supplementary Table 1),run:Lestaurtinib_02606_R3,Plate:MR019",191 nM
same,potency estimated from few doses,"MAP4K2; compound concentrations:100 nM and 1000 nM (sheet 'Lestaurtinib' of Supplementary Table 1),run:Lestaurtinib_02724_R1,Plate:MR021",279 nM
same,potency estimated from few doses,"MAP4K2; compound concentrations:100 nM and 1000 nM (sheet 'Lestaurtinib' of Supplementary Table 1),run:Lestaurtinib_02724_R2,Plate:MR021",279 nM
same,potency estimated from few doses,"MAP4K2; compound concentrations:100 nM and 1000 nM (sheet 'Lestaurtinib' of Supplementary Table 1),run:Lestaurtinib_02724_R3,Plate:MR021",269 nM
same,potency estimated from few doses,"MAP4K2; compound concentrations:100 nM and 1000 nM (sheet 'Lestaurtinib' of Supplementary Table 1),run:Lestaurtinib_02741_R1,Plate:MR023",191 nM
same,potency estimated from few doses,"MAP4K2; compound concentrations:100 nM and 1000 nM (sheet 'Lestaurtinib' of Supplementary Table 1),run:Lestaurtinib_02741_R3,Plate:MR023",237 nM
same,potency estimated from few doses,"MAP4K2; compound concentrations:100 nM and 1000 nM (sheet 'Lestaurtinib' of Supplementary Table 1),run:Lestaurtinib_02748_R2,Plate:MR024",289 nM
same,potency estimated from few doses,"MAP4K2; compound concentrations:100 nM and 1000 nM (sheet 'Lestaurtinib' of Supplementary Table 1),run:Lestaurtinib_02752_R2,Plate:MR025",134 nM
same,potency estimated from few doses,"MAP4K2; compound concentrations:100 nM and 1000 nM (sheet 'Lestaurtinib' of Supplementary Table 1),run:Lestaurtinib_02752_R3,Plate:MR025",136 nM
same,potency estimated from few doses,"MAP4K2; compound concentrations:100 nM and 1000 nM (sheet 'Lestaurtinib' of Supplementary Table 1),run:Lestaurtinib_02765_R2,Plate:MR026",199 nM
same,potency estimated from few doses,"MAP4K2; compound concentrations:100 nM and 1000 nM (sheet 'Lestaurtinib' of Supplementary Table 1),run:Lestaurtinib_02765_R3,Plate:MR026",158 nM
same,potency estimated from few doses,"MAP4K2; compound concentrations:100 nM and 1000 nM (sheet 'Lestaurtinib' of Supplementary Table 1),run:Lestaurtinib_02766_R2,Plate:MR027",220 nM
same,potency estimated from few doses,"MAP4K2; compound concentrations:100 nM and 1000 nM (sheet 'Lestaurtinib' of Supplementary Table 1),run:Lestaurtinib_02766_R3,Plate:MR027",231 nM
same,potency estimated from few doses,"MAP4K2; compound concentrations:100 nM and 1000 nM (sheet 'Lestaurtinib' of Supplementary Table 1),run:Lestaurtinib_02768_R1,Plate:MR028",190 nM
same,potency estimated from few doses,"MAP4K2; compound concentrations:100 nM and 1000 nM (sheet 'Lestaurtinib' of Supplementary Table 1),run:Lestaurtinib_02768_R3,Plate:MR028",196 nM
same,potency estimated from few doses,"MAP4K2; compound concentrations:100 nM and 1000 nM (sheet 'Lestaurtinib' of Supplementary Table 1),run:Lestaurtinib_02795_R1,Plate:MR022",199 nM
same,potency estimated from few doses,"MAP4K2; compound concentrations:100 nM and 1000 nM (sheet 'Lestaurtinib' of Supplementary Table 1),run:Lestaurtinib_02795_R2,Plate:MR022",146 nM
same,potency estimated from few doses,"MAP4K2; compound concentrations:100 nM and 1000 nM (sheet 'Lestaurtinib' of Supplementary Table 1),run:Lestaurtinib_02795_R3,Plate:MR022",377 nM
same,potency estimated from few doses,"MAP4K2; compound concentrations:100 nM and 1000 nM (sheet 'Lestaurtinib' of Supplementary Table 1),run:Lestaurtinib_02802_R3,Plate:MR029",290 nM
same,potency estimated from few doses,"MAP4K2; compound concentrations:100 nM and 1000 nM (sheet 'Lestaurtinib' of Supplementary Table 1),run:Lestaurtinib_02896_R2,Plate:MR030",215 nM
same,potency estimated from few doses,"MAP4K2; compound concentrations:100 nM and 1000 nM (sheet 'Lestaurtinib' of Supplementary Table 1),run:Lestaurtinib_03172_R2,Plate:MR031",295 nM
same,potency estimated from few doses,"MAP4K2; compound concentrations:100 nM and 1000 nM (sheet 'Lestaurtinib' of Supplementary Table 1),run:Lestaurtinib_03172_R3,Plate:MR031",235 nM
same,potency estimated from few doses,"MAP4K2; compound concentrations:100 nM and 1000 nM (sheet 'Lestaurtinib' of Supplementary Table 1),run:Lestaurtinib_03252_R1,Plate:MR032",130 nM
same,potency estimated from few doses,"MAP4K2; compound concentrations:100 nM and 1000 nM (sheet 'Lestaurtinib' of Supplementary Table 1),run:Lestaurtinib_03260_R1,Plate:MR033",372 nM
same,potency estimated from few doses,"MAP4K2; compound concentrations:100 nM and 1000 nM (sheet 'Lestaurtinib' of Supplementary Table 1),run:Lestaurtinib_03260_R3,Plate:MR033",228 nM
same,potency estimated from few doses,"MARK3; compound concentrations:100 nM and 1000 nM (sheet 'Lestaurtinib' of Supplementary Table 1),run:Lestaurtinib_02364_R1,Plate:MR002",132 nM
same,potency estimated from few doses,MARK3; [1],180 nM
same,potency estimated from few doses,"MARK3; compound concentrations:100 nM and 1000 nM (sheet 'Lestaurtinib' of Supplementary Table 1),run:Lestaurtinib_02367_R1,Plate:MR003",92.8 nM
same,potency estimated from few doses,MARK3; [2],160 nM
same,potency estimated from few doses,MARK3; [3],132 nM
same,potency estimated from few doses,"MARK3; compound concentrations:100 nM and 1000 nM (sheet 'Lestaurtinib' of Supplementary Table 1),run:Lestaurtinib_02381_R2,Plate:MR004",167 nM
same,potency estimated from few doses,MARK3; [4],160 nM
same,potency estimated from few doses,MARK3; [5],151 nM
same,potency estimated from few doses,MARK3; [6],169 nM
same,potency estimated from few doses,MARK3; [7],52.3 nM
same,potency estimated from few doses,"MARK3; compound concentrations:100 nM and 1000 nM (sheet 'Lestaurtinib' of Supplementary Table 1),run:Lestaurtinib_02437_R1,Plate:MR007",151 nM
same,potency estimated from few doses,"MARK3; compound concentrations:100 nM and 1000 nM (sheet 'Lestaurtinib' of Supplementary Table 1),run:Lestaurtinib_02437_R2,Plate:MR007",133 nM
same,potency estimated from few doses,MARK3; [8],23.2 nM
same,potency estimated from few doses,MARK3; [9],196 nM
same,potency estimated from few doses,MARK3; [10],160 nM
same,potency estimated from few doses,"MARK3; compound concentrations:100 nM and 1000 nM (sheet 'Lestaurtinib' of Supplementary Table 1),run:Lestaurtinib_02443_R1,Plate:MR009",202 nM
same,potency estimated from few doses,"MARK3; compound concentrations:100 nM and 1000 nM (sheet 'Lestaurtinib' of Supplementary Table 1),run:Lestaurtinib_02443_R2,Plate:MR009",181 nM

# Source: publication PMC11062922 (Nature Chemical Biology, 2023)
